Measurements as given in PubChem BioAssay (EPA / NIEHS).
The source made the active and inactive calls. How the source made its calls: active means hit-call score of the fitted dose curve at least 0.9, where 1 is the maximum; inconclusive means response in the unintended direction; inactive means score below 0.9.

test system: rat CYP3A1, gene 25642; experiment: NVS_ADME_rCYP3A1: NovaScreen (NVS) CYP450-related Enzyme Activity (ADME) Assay for rat CYP3A1 (AID 2283126)
Description: NVS_ADME_rCYP3A1 is a biochemical, single-readout assay that uses extracted gene-proteins in a cell-free assay. Measurements were taken 0.5 hour after chemical dosing in a 96-well plate.NVS_ADME_rCYP3A1 is one of one assay component(s) measured or calculated from the NVS_ADME_rCYP3A1 assay. It is designed to make measurements of enzyme activity, a form of enzyme reporter, as detected with fluorescence intensity signals by Fluorescence technology.Data from the assay component NVS_ADME_rCYP3A1 was analyzed into 1 assay endpoint. This assay endpoint, NVS_ADME_rCYP3A1, was analyzed in the positive analysis fitting direction relative to Acetonitrile as the negative control and baseline of activity. Using a type of enzyme reporter, loss-of-signal activity can be used to understand changes in the enzymatic activity as they relate to the gene Cyp3a23/3a1. Furthermore, this assay endpoint can be referred to as a primary readout, because this assay has produced multiple assay endpoints where this one serves a enzymatic activity function. To generalize the intended target to other relatable targets, this assay endpoint is annotated to the cyp intended target family, where the subfamily is xenobiotic metabolism.
Binding assays used specific radioligands (tritiated, iodinated) with non-radioactive competitive displacement ligands in agonist or antagonist protocols (as indicated) and various reference compounds and inhibitors to titrate specific binding to receptors and transporters. Most enzyme assays (CYPs, kinases, phosphatases, proteases, HDACs) used recombinant protein and specific substrates (fluorescence mostly, some colorimetric and radioactive) and inhibitors, followed by a biochemical separation of substrate and product. All assays for the biochemical HTS were initially run in duplicate at a single concentration (10 uM for CYP450 assays and 25 uM for all others). Assay-chemical combinations meeting a pre-defined threshold (e.g., 30% inhibition and other criteria defined below) were then run in singleton concentration-response format with maximum concentration of 20 uM for CYPs and 50 uM for all others. Each assay was run with positive and negative controls, and concurrent controls on every plate. The follow-up (secondary) screen tested active chemical-pairs in concentration series, as well as a few additional assays not tested in the primary screen, some selected negative inactives, and several cases re-run in the concentration series for confirmatory purposes.

Question: With `CCN(Cc1c(F)cccc1Cl)c1c([N+](=O)[O-])cc(C(F)(F)F)cc1[N+](=O)[O-]` as the compound, how does the AC50 read?
Answer: 6.19 µM (active)

Question: How did the AC50 turn out when `CN(C)C(=O)Nc1ccc(Cl)c(Cl)c1` was run?
Answer: 5.82 µM (active)

Question: `CCOC(=O)NCCOc1ccc(Oc2ccccc2)cc1` was tested. Which AC50 did it give?
Answer: 5.62 µM (active)

Question: How did the AC50 turn out when `CCCCOCCOCCOCc1cc2c(cc1CCC)OCO2` was run?
Answer: 5.03 µM (active)

Question: For `CC(C)(c1ccc(O)cc1)c1ccc(O)cc1`, which AC50 is on record?
Answer: 9.88 µM (active)

Question: `S=C([S-])NCCNC(=S)[S-].[Mn+2]` was tested. Which AC50 did it give?
Answer: 7.1 µM (active)

Question: For `Oc1ccc(C(c2ccc(O)cc2)C(Cl)(Cl)Cl)cc1`, which AC50 is on record?
Answer: 2.7 µM (active)

Question: With `S=C(S)NCCNC(=S)S.[Mn+2].[S-]C([S-])=NCCN=C([S-])[S-].[Zn+2]` as the compound, how does the AC50 read?
Answer: 10 µM (active)

Question: How did the AC50 turn out when `CC(C)(C)[C@@H](O)[C@@H](Cc1ccc(Cl)cc1)n1cncn1` was run?
Answer: 3.44 µM (active)

Question: `C=CCOC(Cn1ccnc1)c1ccc(Cl)cc1Cl` (stereo not drawn) was tested. Which AC50 did it give?
Answer: 0.729 µM (active)

Question: With `CSC(=O)c1cccc2nnsc12` as the compound, how does the AC50 read?
Answer: 4.28 µM (active)

Question: `N#CSCSc1nc2ccccc2s1` was tested. Which AC50 did it give?
Answer: 10.1 µM (active)

Question: `CCCCC(CC)CN1C(=O)C2C3C=CC(C3)C2C1=O` (stereo not drawn) was tested. Which AC50 did it give?
Answer: 6.63 µM (active)
